In this assay the test system is TYKNU. Put plainly: fractional viability relative to vehicle; TYKNU is a high-grade serous ovarian cancer line; higher = less growth inhibition. As to conditions: 72 h, genotype: OPA1 knockout (sgOPA1 #2). The essentials: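 TYKNU control cells or lentiCRISPRv2 knockout derivatives were plated at 500 cells per well in duplicate into drug-stamped 384-well plates holding a ~2100-compound library at 2 or 10 μM. Culture was in RPMI 1640 with 10% FBS at 37 °C in 5% CO2, with 72 h of drug treatment. Viability was measured by Cell Titer Glo luminescence, and the averaged duplicate treatment wells were normalised to duplicate control wells at the same plate position.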

Structures can show the parent of a compound that is named as a salt. Whole data set: some 2,000 compounds, median “fractional viability relative to vehicle” near 0.92, cut for the lowest 2% near 0.11. The sample as a whole holds a higher share of the lowest values than the screen did.

With `C=C1C(=O)O[C@@H]2/C=C(\C)CC/C=C(\C)CC[C@@H]12` [Costunolide], the fractional viability (2uM) was 1.15 and the fractional viability (10uM) came out at 0.522.
For the compound `CS(=O)(=O)CCNCc1ccc(-c2ccc3ncnc(Nc4ccc(OCc5cccc(F)c5)c(Cl)c4)c3c2)o1`, the fractional viability stood at 1.05 (2uM) and 0.369 (10uM).
With `CC(O)c1cc(C(=O)N[C@@H](C)Cn2ccc(-c3ccc(C#N)c(Cl)c3)n2)n[nH]1` (stereo not given in full), the fractional viability is, setting by setting: (2uM) 0.945; (10uM) 1.06.
With `O=C(CCCCCCC(=O)Nc1ccc([C@H]2O[C@@H](CSc3nc(-c4ccccc4)c(-c4ccccc4)o3)C[C@@H](c3ccc(CO)cc3)O2)cc1)NO` [Tubacin], the fractional viability (2uM) came out at 1.06 and the fractional viability (10uM) is 0.628.
As to `O=C1O[C@H]([C@@H](O)CO)C([O-])=C1O.[Na+]` [Sodium ascorbate], the fractional viability (2uM) is 1.02 and the fractional viability (10uM) amounted to 0.95.
As to `COc1cc2c(cc1OC)CN(CCc1ccc(NC(=O)c3cc(OC)c(OC)cc3NC(=O)c3cnc4ccccc4c3)cc1)CC2` [Tariquidar], the fractional viability turned out to be 0.891 (2uM) and 0.459 (10uM).
In the same order, the values of `O=C1NCCCc2c1oc1ccc(O)cc21` are 1.1 and 1.15.
Take `Oc1ccc(-c2nc(-c3ccc(F)cc3)c(-c3ccncc3)[nH]2)cc1`: the fractional viability by setting is: (2uM) 1.48; (10uM) 1.09.
For the compound `CCNC(=O)C#Cc1ccc2c(C(=Nc3ccc(CN(C)C)cc3)c3ccccc3)c(O)[nH]c2c1`, the fractional viability is 0.276 (2uM) and 0.0913 (10uM).
Turning to `CC(C)(C)OC(=O)Nc1ccc(-c2cc(C(=O)NCCCCCCC(=O)NO)no2)cc1`, the fractional viability amounted to 0.367 (2uM) and 0.171 (10uM).
As to `O=C(c1ccc(Nc2nccc(-c3cc4ccccc4s3)n2)cc1)N1CCC(N2CCCC2)CC1` [IKK-16 (IKK Inhibitor VII)], the fractional viability was 0.74 (2uM) and 0.0971 (10uM).
On to `C=C1[C@H](CO)[C@@H](O)C[C@@H]1n1cnc2c(=O)[nH]c(N)nc21` [Entecavir Hydrate], for which the fractional viability reads like this: (2uM) 1.01; (10uM) 0.935.
Take `Cn1cc(-c2cnn3c(N)c(Br)c([C@@H]4CCCNC4)nc23)cn1`: the fractional viability is, setting by setting: (2uM) 0.571; (10uM) 0.814.
Regarding `CCCc1cc2c(N3CCN(C4=NCC(C)(C)S4)CC3)ncnc2s1` [MI-2 (Menin-MLL Inhibitor)], the fractional viability was 0.828 (2uM) and 0.711 (10uM).
`CCCCCCCCCCCCc1ccc(S(=O)(=O)Nc2nncs2)cc1`: the fractional viability by setting is: (2uM) 1.06; (10uM) 1.05.
With `O=C(COc1ccc(Cl)cc1)NC1CCC(NC(=O)COc2ccc(Cl)cc2)CC1` (stereo not drawn) [ISRIB (trans-isomer)], the fractional viability is 1.09 (2uM) and 0.976 (10uM).
Compound `CNCc1ccc(-c2cc(-c3nc(-c4ccc(S(=O)(=O)C(C)C)cc4)cnc3N)on2)cc1` yielded a fractional viability (2uM) of 0.792 and a fractional viability (10uM) of 0.849.
Consider `CCC1C/C(=C\c2cccnc2)C(=O)/C(=C/c2cccnc2)C1` (stereo not given), for which the fractional viability (2uM) was 0.442 and the fractional viability (10uM) stood at 0.189.
In the same order, the values of `C=CC(=O)Nc1cccc(Oc2nc(Nc3ccc(N4CCN(C)CC4)cc3)ncc2Cl)c1` are 0.825 and 0.5.
For `CN1CCN(Cc2ccc(Nc3ncc(Cl)c(Nc4ccccc4S(=O)(=O)N(C)C)n3)cc2)CC1`, the fractional viability amounted to 0.451 (2uM) and 0.421 (10uM).
Take `O=C(NC1CCN(CCCCC2(C(=O)NCC(F)(F)F)c3ccccc3-c3ccccc32)CC1)c1ccccc1-c1ccc(C(F)(F)F)cc1` [Lomitapide Mesylate]: the fractional viability is, setting by setting: (2uM) 0.887; (10uM) 0.0779.
In the same order, the values of `COc1cccc2c1C(=O)c1c(O)c3c(c(O)c1C2=O)C[C@@](O)(C(C)=O)C[C@@H]3O[C@H]1C[C@H](N)[C@H](O)[C@H](C)O1` [Daunorubicin HCl] are 0.568 and 0.108.
Compound `CC(C)C[C@@H]1NC(=O)[C@@H](C(C)C)NC(=O)[C@@H]2CCCN2C(=O)[C@@H](CC(=O)O)NC(=O)[C@@H](Cc2c[nH]c3ccccc23)NC1=O` showed a fractional viability (2uM) of 0.722 and a fractional viability (10uM) of 0.866.
Consider `Cc1cc(C)nc(NS(=O)(=O)c2ccc(NC(=S)NC(=O)COc3ccc(Br)cc3Cl)cc2)n1`, for which the fractional viability reads like this: (2uM) 0.956; (10uM) 0.803.
In the same order, the values of `Oc1nc(-c2ccc(C(F)(F)F)cc2)nc2c1CSCC2` are 1.13 and 0.683.
Turning to `Clc1ccc(NN=C(c2ccccc2)c2ccccn2)nc1`, the fractional viability is 0.229 (2uM) and 0.0582 (10uM).
Turning to `O=C1c2ccccc2C(=O)c2c1ccc(O)c2O` [Alizarin], the fractional viability runs as follows: (2uM) 1.19; (10uM) 0.838.
Turning to `Cc1c(C(=O)NN2CCCCC2)nn(-c2ccc(Cl)cc2Cl)c1-c1ccc(I)cc1`, the fractional viability turned out to be 0.982 (2uM) and 0.754 (10uM).
On to `Cc1cc(/N=N/c2ccc(S(=O)(=O)Nc3ccccn3)cc2)c(N)cc1O`, for which the fractional viability runs as follows: (2uM) 0.89; (10uM) 0.64.
In the case of `COc1cc(/C=C/C(=O)N2CCC=CC2=O)cc(OC)c1OC` [Piperlongumine], the fractional viability runs as follows: (2uM) 0.31; (10uM) 0.085.
With `Clc1cccc(CN=C2Nc3ccccc3NC23CCNCC3)c1` [Liproxstatin-1], the fractional viability is, setting by setting: (2uM) 0.816; (10uM) 0.729.
In the same order, the values of `CC(C)C[C@H](NC(=O)CNC(=O)c1cc(Cl)ccc1Cl)B1OC(=O)C(CC(=O)O)(CC(=O)O)O1` are 0.335 and 0.299.
In the same order, the values of `Cc1c(CN2CCN(C(=O)[C@H](C)O)CC2)sc2c(N3CCOCC3)nc(-c3cnc(N)nc3)nc12` are 0.392 and 0.376.
In the case of `CCO[C@@H]1OC(=O)C[C@@H]1NC(=O)[C@@H]1CCCN1C(=O)[C@@H](NC(=O)c1ccc(N)c(Cl)c1)C(C)(C)C`, the fractional viability (2uM) is 0.969 and the fractional viability (10uM) worked out at 0.919.
`O=C(c1cc(Cc2n[nH]c(=O)c3ccccc23)ccc1F)N1CCN(C(=O)C2CC2)CC1` registered a fractional viability (2uM) of 1.03 and a fractional viability (10uM) of 0.936.

The record behind these values is the supplement of paper PMC5919970.
